According to the supplement of paper PMC8728848:
Many of the other results were omitted from the sample, so the strongest signals are more common in it than they were.

How the values were obtained:
Assay in all cases: glycan array binding signal (z-score within array); higher = stronger binding
Details in all cases: glycan notation: IUPAC condensed, linker removed
Gal3S(b1-3)GalNAc = molecular target: Gal3S(b1-3)GalNAc
Method in brief: (§1)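 From the Consortium for Functional Glycomics database, 3228 arrays were curated, keeping only those whose protein sequence was available. Binding is given as a within-array Z-score averaged across arrays sharing a protein sequence and across linkers. Negative Z-scores can be read as non-binding.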

Gal3S(b1-4)GlcNAc6S = molecular target: Gal3S(b1-4)GlcNAc6S
Method in brief: as §1

Gal6S(b1-4)Glc = molecular target: Gal6S(b1-4)Glc
Method in brief: as §1

[1] = molecular target: GalNAc(a1-3)GalNAc(b1-3)Gal(a1-4)Gal(b1-4)GlcNAc
Method in brief: as §1

[2] = molecular target: GlcA3S(b1-3)Gal(b1-4)GlcNAc(b1-2)Man
Method in brief: as §1

[3] = molecular target: GlcA3S(b1-3)Gal(b1-4)GlcNAc(b1-3)Gal(b1-4)Glc
Method in brief: as §1

[4] = molecular target: GlcNAc(a1-4)Gal(b1-4)GalNAc
Method in brief: as §1

[5] = molecular target: GlcNAc(b1-2)Man(a1-3)[GlcNAc(b1-4)][GlcNAc(b1-2)Man(a1-6)]Man(b1-4)GlcNAc(b1-4)GlcNAc
Method in brief: as §1

[6] = molecular target: GlcNAc(b1-2)Man(a1-3)[GlcNAc(b1-4)][GlcNAc(b1-2)Man(a1-6)]Man(b1-4)GlcNAc(b1-4)[Fuc(a1-6)]GlcNAc
Method in brief: as §1

[7] = molecular target: GlcNAc(b1-2)[GlcNAc(b1-4)]Man(a1-3)[GlcNAc(b1-4)][GlcNAc(b1-2)Man(a1-6)]Man(b1-4)GlcNAc(b1-4)GlcNAc
Method in brief: as §1

[8] = molecular target: GlcNAc(b1-3)Gal(b1-4)GlcNAc(b1-6)[Gal(b1-3)]GalNAc
Method in brief: as §1

[9] = molecular target: Man(a1-3)[Man(a1-6)]Man(a1-6)[Man(a1-3)]Man(b1-4)GlcNAc(b1-4)GlcNAc
Method in brief: as §1

Neu5Ac(a2-3)Gal = molecular target: Neu5Ac(a2-3)Gal
Method in brief: as §1

[10] = molecular target: Neu5Ac(a2-3)Gal(b1-3)GalNAc(b1-3)Gal(a1-4)Gal(b1-4)Glc
Method in brief: as §1

[11] = molecular target: Neu5Ac(a2-3)Gal(b1-4)GlcNAc(b1-2)Man(a1-3)[GlcNAc(b1-2)Man(b1-4)GlcNAc(b1-2)Man(a1-6)]Man(b1-4)GlcNAc(b1-4)GlcNAc
Method in brief: as §1

[12] = molecular target: Neu5Ac(a2-3)Gal(b1-4)GlcNAc(b1-2)Man(a1-3)[Neu5Ac(a2-3)Gal(b1-4)GlcNAc(b1-2)Man(a1-6)]Man(b1-4)GlcNAc(b1-4)[Fuc(a1-6)]GlcNAc
Method in brief: as §1

[13] = molecular target: Neu5Ac(a2-3)Gal(b1-4)GlcNAc(b1-2)[Neu5Ac(a2-3)Gal(b1-4)GlcNAc(b1-4)]Man(a1-3)[GlcNAc(b1-4)][Neu5Ac(a2-3)Gal(b1-4)GlcNAc(b1-2)[Neu5Ac(a2-3)Gal(b1-4)GlcNAc(b1-6)]Man(a1-6)]Man(b1-4)GlcNAc(b1-4)GlcNAc
Method in brief: as §1

[14] = molecular target: Neu5Ac(a2-3)Gal(b1-4)GlcNAc(b1-2)[Neu5Ac(a2-3)Gal(b1-4)GlcNAc(b1-4)]Man(a1-3)[GlcNAc(b1-4)][Neu5Ac(a2-3)Gal(b1-4)GlcNAc(b1-4)Man(a1-6)]Man(b1-4)GlcNAc(b1-4)GlcNAc
Method in brief: as §1

[15] = molecular target: Neu5Ac(a2-3)Gal(b1-4)GlcNAc(b1-3)Gal(b1-4)GlcNAc(b1-3)Gal(b1-4)GlcNAc(b1-2)Man(a1-3)[Neu5Ac(a2-3)Gal(b1-4)GlcNAc(b1-3)Gal(b1-4)GlcNAc(b1-3)Gal(b1-4)GlcNAc(b1-2)Man(a1-6)]GalNAc
Method in brief: as §1

[16] = molecular target: Neu5Ac(a2-3)Gal(b1-4)GlcNAc(b1-3)Gal(b1-4)GlcNAc(b1-3)GalNAc
Method in brief: as §1

[17] = molecular target: Neu5Ac(a2-6)Gal(b1-4)GlcNAc(b1-2)Man(a1-3)[Neu5Ac(a2-6)Gal(b1-4)GlcNAc(b1-2)Man(a1-6)]Man(b1-4)GlcNAc(b1-4)GlcNAc
Method in brief: as §1

[18] = molecular target: Neu5Ac(a2-6)Gal(b1-4)GlcNAc(b1-2)Man(a1-3)[Neu5Ac(a2-6)Gal(b1-4)GlcNAc(b1-2)Man(a1-6)]Man(b1-4)GlcNAc(b1-4)[Fuc(a1-6)]GlcNAc
Method in brief: as §1

[19] = molecular target: Neu5Ac(a2-6)Gal(b1-4)GlcNAc(b1-2)Man(a1-6)[Man(a1-3)]Man(b1-4)GlcNAc(b1-4)GlcNAc
Method in brief: as §1

[20] = molecular target: Neu5Ac(a2-6)Gal(b1-4)GlcNAc(b1-3)Gal(b1-4)GlcNAc(b1-3)[Neu5Ac(a2-6)Gal(b1-4)GlcNAc(b1-3)Gal(b1-4)GlcNAc(b1-6)]GalNAc
Method in brief: as §1

Neu5Ac(a2-6)GalNAc = molecular target: Neu5Ac(a2-6)GalNAc
Method in brief: as §1

Neu5Ac(a2-8)Neu5Ac = molecular target: Neu5Ac(a2-8)Neu5Ac
Method in brief: as §1

[21] = molecular target: Neu5Ac(a2-8)Neu5Ac(a2-3)Gal(b1-3)GalNAc(b1-4)[Neu5Ac(a2-8)Neu5Ac(a2-3)]Gal(b1-4)Glc
Method in brief: as §1

[22] = molecular target: Neu5Ac(a2-8)Neu5Ac(a2-8)Neu5Ac(a2-8)Neu5Ac(a2-3)[GalNAc(b1-4)]Gal(b1-4)Glc
Method in brief: as §1

[23] = molecular target: Neu5Ac9Ac(a2-3)Gal(b1-3)GlcNAc
Method in brief: as §1

[24] = molecular target: Neu5Gc(a2-8)Neu5Gc(a2-3)Gal(b1-4)GlcNAc(b1-3)Gal(b1-4)GlcNAc
Method in brief: as §1

B1: AAL (Agrocybe aegerita), Q6WY08 (protein)
chain: MQGVNIYNISAGTSVDLAAPVTTGDIVTFFSSALNLNAGAGNPNNTTLNLFAENGAYLLHIAFRLQENVIIFNSRQPDGPWLVEQRVSDVANQFAGIDGKAMVTVFDHGDKYQVVINEKTVIQYTKQISGLTLSLSYNATEETSIFSTVVEAVTYTGLALEHHHHHH
glycan array binding signal (z-score) (Gal3S(b1-3)GalNAc): 9.4
glycan array binding signal (z-score) (Gal3S(b1-4)GlcNAc6S): 3.66
glycan array binding signal (z-score) (Gal6S(b1-4)Glc): -0.141
glycan array binding signal (z-score) [1]: -0.137
glycan array binding signal (z-score) [2]: 6.26
glycan array binding signal (z-score) [3]: 10.9
glycan array binding signal (z-score) [4]: -0.152
glycan array binding signal (z-score) [5]: -0.151
glycan array binding signal (z-score) [6]: -0.151
glycan array binding signal (z-score) [7]: -0.14
glycan array binding signal (z-score) [8]: -0.134
glycan array binding signal (z-score) [9]: -0.118
glycan array binding signal (z-score) (Neu5Ac(a2-3)Gal): -0.138
glycan array binding signal (z-score) [10]: 1.72
glycan array binding signal (z-score) [11]: 5.88
glycan array binding signal (z-score) [12]: 3.85
glycan array binding signal (z-score) [13]: 2.98
glycan array binding signal (z-score) [14]: 5.72
glycan array binding signal (z-score) [15]: -0.107
glycan array binding signal (z-score) [16]: -0.106
glycan array binding signal (z-score) [17]: -0.134
glycan array binding signal (z-score) [18]: -0.131
glycan array binding signal (z-score) [19]: -0.148
glycan array binding signal (z-score) [20]: -0.138
glycan array binding signal (z-score) (Neu5Ac(a2-6)GalNAc): -0.164
glycan array binding signal (z-score) (Neu5Ac(a2-8)Neu5Ac): -0.146
glycan array binding signal (z-score) [21]: -0.138
glycan array binding signal (z-score) [22]: -0.132
glycan array binding signal (z-score) [23]: -0.156
glycan array binding signal (z-score) [24]: 2.45
